Results as given in PubChem BioAssay (NCATS).
Values without a mark were called inactive. Inconclusive results are not listed. Where a call stands in place of a potency, no number is given. Activity calls are given as the source filed them. Unless noted, calls follow the shape of the dose curve; as a rule, active = well fitted curve in the direction sought with a large enough effect; inconclusive = small, poorly fitted or top-dose-only effect, or another doubt; inactive = no such curve, though single readings can be large; an effect the other way counts as inactive or inconclusive.

Key:
[1] = Cellular Toxicity (caspase-3) HepG2 (AID 654);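 also: cells exposed to compound for 16 hours before reading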
In short: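 Concentration-response AC50 values reflect caspase-3/7 induction in HepG2 cells after 16 hours of compound exposure, quantified by luminescence from liberated aminoluciferin and referenced to 100 uM tamoxifen as full stimulation.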

[2] = Cellular Toxicity (caspase-3) HUV-EC-C (AID 656)
In short: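 HUV-EC-C endothelial cells, 1000/well, were pre-incubated 5 hr at 37°C, then exposed to compounds for 16 hr at 37°C. Caspase-Glo 3/7 luminescence was read after 20 min at room temperature. AC50 came from Hill fits, normalized to DMSO and 100 uM tamoxifen.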

[3] = Cellular Toxicity (caspase-3) SHSY5Y (AID 657)
In short: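 SH-SY5Y human neuroblastoma cells (1500/well) were treated with compounds for 16 h at 37 °C, then Caspase-Glo 3/7 luminescence was read after 1 h at room temperature. Data normalized to DMSO and 10 uM staurosporine; AC50 from Hill fits.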

[4] = Cellular Toxicity (caspase-3) BJ (AID 658)
In short: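 qHTS, BJ fibroblasts, 1000 cells/well; 5 hr preincubation, 16 hr compound, 37 °C; Caspase-Glo 3/7 reagent, 1 hr RT; luminescence. DMSO = 0%, 10 uM staurosporine = 100%. Hill-equation AC50.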

[5] = Cellular Toxicity (caspase-3) Mesangial (AID 660);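 also: combined caspase 3 and 7 activity read by Caspase-Glo luminescence; cells exposed to compound for 16 h before the caspase read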
In short: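 AC50 values come from Hill-equation fits of caspase 3/7 activation, measured as Caspase-Glo luminescence in human glomerular mesangial cells exposed to compound for 16 h at 37 °C; 100% set by 100 uM tamoxifen.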

[6] = Cellular Toxicity (caspase-3) SK-N-SH (AID 661)
In short: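 Apoptosis readout in SK-N-SH neuroblastoma: Caspase-Glo 3/7 luminescence following 16 hr treatment in complete culture medium. Normalization used DMSO and 10 uM staurosporine controls.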

[7] = Cellular Toxicity (caspase-3) H-4-II-E (AID 663); conditions: Potency: caspase-3 activation;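 also: cells exposed to compound for 16 hr before readout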
In short: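 H-4-II-E rat hepatoma, 1500 cells/well, 5 hr settle at 37 °C; compound 16 hr, 37 °C, complete medium; Caspase-Glo 3/7, 20 min RT; luminescence. DMSO = 0%, 100 uM tamoxifen = 100%; Hill-equation AC50.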

[8] = Cellular Toxicity (caspase-3) N2a (AID 665);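 also: compound exposure lasted 16 h at 37 °C before readout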
In short: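 Concentration-response qHTS: compound-induced caspase-3/7 luminescence in N2a cells (16 h, 37 °C), relative to DMSO and 10 uM staurosporine controls; AC50 obtained using the standard Hill equation.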

[9] = Cell Viability - LYMP2-001 (AID 921); also: nearly all actives have a fitted effect of over 70% in size; also: potency is read from the fitted curve at half-maximal effect
In short: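 Human lymphoblastoid cells (Coriell), 2500 per well, were preincubated 5 hr at 37 C, then exposed to compounds in complete medium for 24 hr at 37 C. Cellular ATP was read by CellTiter-Glo luminescence; AC50 from Hill fits of concentration-response data.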

[10] = Cell Viability - LYMP1-002 - Assay at 16 hr (AID 948)
In short: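 Human lymphoblastoid cells (LYMP1-002), 2500/well, were preincubated 5 hr at 37 C, then exposed to compounds for 16 hr at 37 C in complete medium. Cellular ATP was read by CellTiter-Glo luminescence after 30 min at room temperature; AC50 from Hill fits.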

[11] = MultiTox-Fluor Cytotoxicity Assay - LYMP1-003 - Dead Cells (AID 961); also: nearly all actives have a fitted effect of over 70% in size
In short: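 Acute toxicity is scored as increased dead-cell protease activity in human lymphoblastoid LYMP1-003 cells after 16 h compound exposure in complete culture medium. Activity is normalized to DMSO basal and 15 uM tetraoctylammonium bromide as full response.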

[12] = MultiTox-Fluor Cytotoxicity Assay - LYMP1-003 - Live Cells (AID 962);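 also: cytotoxic hits lower the live-cell protease signal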
In short: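 Human lymphoblastoid line LYMP1-003 in complete culture medium, treated 16 hr with titrated compounds. Viable cells quantified via cell-permeant GF-AFC substrate fluorescence; AC50 derived by Hill fitting.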

[13] = Cell Viability - LYMP2-013 (AID 970); also: nearly all actives have a fitted effect of over 55% in size; also: potency is read from the fitted curve at half-maximal effect
In short: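 In complete culture medium, human lymphoblastoid cells were dosed for 24 hr at 37 C, with tetraoctylammonium bromide (6.4pM to 92 uM) as positive control. Viability reflects luciferase-based ATP signal; AC50 derived from concentration-response curves.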

[14] = Cell Viability - LYMP2-023 (AID 975); also: nearly all actives have a fitted effect of over 55% in size; also: potency is read from the fitted curve at half-maximal effect
In short: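 In this qHTS, ATP-based luciferase luminescence (CellTiter-Glo) is quantified in human lymphoblastoid cells after 24 hr compound treatment at 37 C; tetraoctylammonium bromide serves as positive control. Concentration-response curves are Hill-fitted to give AC50.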

[15] = Cell Viability - LYMP2-025 (AID 976); also: potency is read from the fitted curve at half-maximal effect
In short: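 Luminescent ATP readout after 24 hr treatment of a human lymphoblastoid line (LYMP2-025, 2500 cells/well, 37 C). Reagent developed 30 min at room temperature; AC50 fitted with the Hill equation.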

[16] = Cell Viability - LYMP2-007 (AID 979);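 also: cells exposed to compound for 24 h before reading; nearly all actives have a fitted effect of over 60% in size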; also: potency is read from the fitted curve at half-maximal effect
In short: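 Measured via luciferase-based ATP quantitation: lymphoblastoid cells, 24 hr compound exposure at 37 C, AC50 from Hill fits.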

[17] = Cell Viability - LYMP2-008 (AID 980); also: nearly all actives have a fitted effect of over 60% in size; also: potency is read from the fitted curve at half-maximal effect
In short: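 Measured: ATP-dependent luminescence, proportional to viable cell number, in human lymphoblastoid cells treated 24 hr with compound in complete culture medium. Values are AC50s from Hill-equation modelling of qHTS titrations.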

[18] = Cell Viability - LYMP2-026 (AID 989); also: nearly all actives have a fitted effect of over 50% in size; also: potency is read from the fitted curve at half-maximal effect
In short: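 Acute toxicity screen in complete culture medium, with 24 hr compound exposure at 37 C. Viability read as cellular ATP via luciferase reaction, with tetraoctylammonium bromide (6.4pM to 92 uM) as positive control.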

[19] = qHTS Assay for Identification of Small Molecule Inducers of Hypoxia Response (AID 2120; active = well fitted curve in the direction sought with a large enough effect in the signal ratio, with a control signal flat, not every such curve was filed as active; the % refers to the signal ratio)
In short: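 HRE-bla ME-180, 2500 cells/well, 0.5% dialyzed FBS medium; cpd titration, 17 h 37 degrees C; CCF4 2.5 h RT; Ex 405, Em 460/530 ratio -> %Activity, AC50.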

[20] = qHTS assay for cell viability of HEK293 cells (AID 743288); conditions: ATP luminescence (CellTiter-Glo), 18 h, hits give low values; also: nearly all actives have a fitted effect of over 50% in size
In short: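 After 18 h compound exposure at 37 C, parental HEK293 cells (2,000/well) are lysed with CellTiter-Glo and luminescence is read following 30 min at room temperature.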

SMILES | outcome [1] | outcome [2] | outcome [3] | outcome [4] | outcome [5] | Potency [6] | Potency [7] | outcome [8] | Potency [9] | outcome [10] | Potency [11] | outcome [12] | Potency [13] | Potency [14] | Potency [15] | Potency [16] | Potency [17] | Potency [18] | Potency [19] | max response [20] [%]
O=P(OCCCl)(OCCCl)OCCCl | inactive | inactive | inactive | inactive | inactive | inactive | inactive | inactive | inactive | inactive | inactive | inactive | inactive | inactive | inactive | inactive | inactive | inactive | inactive | -2.52
C=COC(C)=O | inactive | inactive | inactive | inactive | inactive | inactive | inactive | inactive | inactive | inactive | inactive | inactive | inactive | inactive | inactive | inactive | inactive | inactive | inactive | -3.61
N#CC(O)c1ccccc1 (centres undefined) | inactive | inactive | inactive | inactive | inactive | inactive | inactive | inactive | inactive | inactive | inactive | inactive | inactive | inactive | inactive | inactive | inactive | inactive | inactive | 2.16
N#CCCC#N | inactive | inactive | inactive | inactive | inactive | inactive | inactive | inactive | inactive | inactive | inactive | inactive | inactive | inactive | inactive | inactive | inactive | inactive | inactive | -2.73
N#C/C=C/C#N | inactive | inactive | inactive | inactive | inactive | inactive | inactive | inactive | 31.6 µM (active) | inactive | inactive | inactive | 39.8 µM (active) | 39.8 µM (active) | 50.1 µM (active) | 39.8 µM (active) | 39.8 µM (active) | 39.8 µM (active) | inactive | 
CN(C)c1ccc(N=Nc2ccccc2)cc1 | inactive | inactive | inactive | inactive | inactive | inactive | inactive | inactive | inactive | inactive | inactive | inactive | inactive | inactive | inactive | inactive | inactive | inactive | inactive | -8.55
